Test results from PubChem BioAssay.

These compounds were tested against Calmodulin-1 (Homo sapiens) (UniProt P0DP23) (assay: small molecules binding Ca-loaded calmodulin-1 – biochemical, small-molecule microarray, Cy5-labelled CALM1, plus calcium, artefact control for SMM control-protein annotation, profiling panel (AID 1112;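 further: score merges spot fluorescence with signal to noise from triplicate slides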)). Settings: Cy5-CALM1 binding fluorescence, higher = more signal.

| SMILES | composite z-score |
| --- | --- |
| Cc1nc2cc(Br)ccc2c(=O)n1Cc1cccc(O)c1 | 0.302 |
| C=C[C@@H](C)[C@H](O)c1ccc(OCCO)cc1 | 0.521 |
| C=CCN1C(=O)[C@]2(O[C@H](CCO)[C@@H]([Si](C)(C)c3ccc(OC)cc3)[C@@H]2C)c2cc(NC(=O)c3ccc(OC)cc3)ccc21 | 0.631 |
| CCOC(=O)C[C@H]1[C@H](OC(=O)c2cc3ccccc3oc2=O)[C@@H](NC(=O)c2ccc3ccccc3c2)c2cc(OCCCO)ccc2N1C(=O)Cc1ccc(OC)cc1 | -0.239 |
| COc1ccc(C#Cc2ccc3c(c2)[C@]2(C(=O)N3)[C@H](c3ccc(OCCO)cc3)N3[C@H](c4ccccc4)[C@H](c4ccccc4)OC(=O)[C@H]3[C@@H]2C(=O)N2CCc3cc(OC)c(OC)cc3C2)cc1 | 0.684 |
| COC(=O)c1c2oc(c1C(=O)OC)C(=O)N1CCC[C@H]1Cn1nncc1CN(Cc1ccccc1)C(=O)N[C@H](CO)CC2 | 0.169 |
| COC(=O)C(CC#Cc1ccc2c(c1)[C@]1(C(=O)N2)[C@H](c2ccc(O)cc2)N2[C@H](c3ccccc3)[C@H](c3ccccc3)OC(=O)[C@H]2[C@@H]1C(=O)N1CCCCCCC1)C(=O)OC | 1.64 |
| C=C[C@H](C)[C@H](OC(=O)Nc1ccc(OC)cc1)c1ccc(OCCO)cc1 | -0.0296 |
| [N-]=[N+]=NC[C@H](Cc1ccccc1)NC(=O)c1ccccc1 | -0.203 |
| COc1ccc([Si](C)(C)[C@H]2[C@H](CC(=O)N3Cc4ccccc4C[C@H]3CO)O[C@@]3(C(=O)N(Cc4ccc(N5C(=O)c6cccc7cccc5c67)cc4)c4ccccc43)[C@@H]2C)cc1 | 0.049 |
